Nine molecules from PubChem BioAssay (NCI) can be followed below.

Compounds without any hit were thinned out: in the full panel of roughly 83,000, 20% have a hit.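 Cell lines were cultured in 96-well plates, exposed to a single compound concentration, and assessed for percent growth 48 hours later.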 A number with no mark means an inactive call. The source made the active and inactive calls. How the source made its calls: active means growth percent below 10; inactive means the rest.

What all share (test): NCI-60 one-dose screen, 48 h (100 = growth as untreated, 0 = no growth, -100 = all killed)
One assay concerns SK-MEL-2 melanoma. Particulars: 10 µM unless noted.
The subject of another assay is EKVX NSCLC. Particulars: 10 µM unless noted.
Another assay has as its system SN12C renal. The following applies: 10 µM unless noted.
The test system of a further assay is UO-31 renal. The following applies: 10 µM unless noted.
A further assay concerns TK-10 renal. The following applies: 10 µM unless noted.
The subject of another assay is ACHN renal. The following applies: 10 µM unless noted.
For the next assay, the system named is A498 renal. Particulars: 10 µM unless noted.
For the next assay, the system named is CCRF-CEM leukemia. Particulars: 10 µM unless noted.
The subject of a further assay is MOLT-4 leukemia. The following applies: 10 µM unless noted.
A further assay concerns RPMI-8226 leukemia. Particulars: 10 µM unless noted.
The subject of a further assay is OVCAR-8 ovarian. The following applies: 10 µM unless noted.
For a further assay, the system named is OVCAR-5 ovarian. The following applies: 10 µM unless noted.
In the next assay the test system is OVCAR-4 ovarian. The following applies: 10 µM unless noted.
In another assay the test system is SK-OV-3 ovarian. Particulars: 10 µM unless noted.
The next assay concerns IGROV1 ovarian. The following applies: 10 µM unless noted.
The subject of another assay is OVCAR-3 ovarian. Particulars: 10 µM unless noted.
Another assay concerns HS 578T breast. Particulars: 10 µM.
A further assay deals with NCI/ADR-RES ovarian. The following applies: 10 µM unless noted.
The subject of a further assay is CAKI-1 renal. The following applies: 10 µM unless noted.
A further assay deals with SR leukemia. Particulars: 10 µM unless noted.

`O=C(NO)c1ccc(NCc2csc3ccccc23)cc1`: the growth in the assay on SK-MEL-2 melanoma was 84.1%; in the assay with EKVX NSCLC it was 69.7%; in the assay on SN12C renal, 59.4%; with UO-31 renal, 39.5%; in the assay with TK-10 renal, 59.1%; in the assay on ACHN renal, 69.6%. The growth with A498 renal was 57.1%; in the assay with CCRF-CEM leukemia it was 44.7%; with MOLT-4 leukemia it was 43.1%; in the assay on RPMI-8226 leukemia, 35.7%; in the assay on OVCAR-8 ovarian, 42%; in the assay on OVCAR-5 ovarian, 73.4%. In addition, the growth in the assay with OVCAR-4 ovarian was 67.8%; with SK-OV-3 ovarian, 81.8%; in the assay with IGROV1 ovarian, 55.6%; in the assay on OVCAR-3 ovarian, 66.8%; with HS 578T breast, 70.5%; in the assay with NCI/ADR-RES ovarian, 6.83% (active).
In the case of `C/C(=C\C(=N\N=C(N)N)c1ccc(Cl)cc1)c1ccc(Cl)cc1`, the growth was -86.4% (active) in the assay on SK-MEL-2 melanoma; -28.2% (active) in the assay on EKVX NSCLC; -73.8% (active) with SN12C renal; -80.1% (active) in the assay on UO-31 renal; -83.4% (active) in the assay on TK-10 renal; -85.8% (active) in the assay with ACHN renal. For the same molecule, the growth was -58.4% (active) with CAKI-1 renal; -22.5% (active) with CCRF-CEM leukemia; -48% (active) with MOLT-4 leukemia; -67.9% (active) in the assay with SR leukemia; -40.2% (active) in the assay on RPMI-8226 leukemia; -80.9% (active) with OVCAR-8 ovarian. For the same molecule, the growth in the assay with OVCAR-5 ovarian was -75.5% (active); with SK-OV-3 ovarian, -22.4% (active); in the assay with IGROV1 ovarian, -60.6% (active); with OVCAR-3 ovarian, -87.7% (active); in the assay on HS 578T breast, -50.9% (active); in the assay with NCI/ADR-RES ovarian it was -69.6% (active).
Regarding `Cn1c(=O)c2c3c(oc2c2ccccc21)C(=O)c1ccccc1C3=O`, the growth in the assay with SK-MEL-2 melanoma was 92.6%; in the assay on EKVX NSCLC, 70.7%; in the assay with SN12C renal, 81.8%; with UO-31 renal it was 54.8%; with TK-10 renal it was 94.5%; in the assay with ACHN renal it was 75.5%. Also, the growth with A498 renal is 93.3%; with CCRF-CEM leukemia it was 19.1%; with MOLT-4 leukemia it was 2.39% (active); in the assay with RPMI-8226 leukemia, 51.1%; in the assay on OVCAR-8 ovarian, 85.3%; in the assay with OVCAR-5 ovarian, 120%. For the same molecule, the growth in the assay with OVCAR-4 ovarian is 4.38% (active); in the assay with SK-OV-3 ovarian, 93.6%; with IGROV1 ovarian it was 68.7%; with OVCAR-3 ovarian, 21.6%; in the assay with HS 578T breast, 93.2%; in the assay with NCI/ADR-RES ovarian, 76.9%.
For `CC(=O)c1cccc(Nc2ncnc3ccc(NC(=O)c4ccco4)cc23)c1`, the growth with SK-MEL-2 melanoma was 98.1%; in the assay on EKVX NSCLC it was 84.8%; in the assay with SN12C renal, 87.4%; in the assay on UO-31 renal it was 64.8%; in the assay with TK-10 renal it was 99.6%; with ACHN renal it was 87.1%. For the same molecule, the growth was 82.4% with A498 renal; 96.5% with CCRF-CEM leukemia; 77.5% in the assay on MOLT-4 leukemia; 90.2% in the assay with SR leukemia; 75% in the assay with RPMI-8226 leukemia; 92.1% with OVCAR-8 ovarian. Further, the growth with OVCAR-5 ovarian was 90.4%; with OVCAR-4 ovarian it was 89%; with SK-OV-3 ovarian it was 104%; in the assay with IGROV1 ovarian it was 86.1%; in the assay with HS 578T breast it was 102%; in the assay with NCI/ADR-RES ovarian it was 92.7%.
Consider `COc1ccc(Sc2[nH]c(C=O)c3ccccc23)cc1`, for which the growth in the assay with SK-MEL-2 melanoma was 69%; in the assay on EKVX NSCLC, 33.2%; in the assay on SN12C renal, 89%; with UO-31 renal, 57.7%; in the assay on TK-10 renal, 34.1%; in the assay with ACHN renal, 87.1%. In addition, the growth was 33.1% in the assay on A498 renal; 0.79% (active) in the assay on CCRF-CEM leukemia; 41.9% in the assay on MOLT-4 leukemia; 16.6% in the assay on SR leukemia; -17.3% (active) in the assay with RPMI-8226 leukemia; 69.3% in the assay on OVCAR-8 ovarian. Also, the growth in the assay on OVCAR-5 ovarian is 28.5%; in the assay on OVCAR-4 ovarian, 60.3%; in the assay on SK-OV-3 ovarian, 47.7%; in the assay with IGROV1 ovarian, 73.1%; in the assay on HS 578T breast it was 54.4%; with NCI/ADR-RES ovarian, 46.8%.
With `CCN(CC)CCC(CNc1ccnc2cc(Cl)ccc12)c1ccc(O)cc1` (configuration not stated), the growth is 119% with SK-MEL-2 melanoma; 99.4% with EKVX NSCLC; 99.1% in the assay on SN12C renal; 77.4% in the assay on UO-31 renal; 90.2% with TK-10 renal; 98.5% in the assay on ACHN renal. The growth was 37.7% in the assay on A498 renal; 46% in the assay on CCRF-CEM leukemia; 48.3% in the assay on MOLT-4 leukemia; 47.5% in the assay with SR leukemia; 51.3% in the assay with RPMI-8226 leukemia; 92.2% in the assay with OVCAR-8 ovarian. Moreover, the growth in the assay with OVCAR-5 ovarian is 103%; with OVCAR-4 ovarian it was 91.4%; in the assay with SK-OV-3 ovarian, 104%; in the assay with IGROV1 ovarian it was 78.1%; in the assay with OVCAR-3 ovarian it was 98.7%; in the assay on NCI/ADR-RES ovarian it was 99.8%.
With `COc1cc(/C=C/C(=O)c2ccc(NC(=O)CSc3nnc(-c4ccc(Cl)cc4)n3-c3ccccc3)cc2)cc(OC)c1OC`, the growth in the assay with SK-MEL-2 melanoma is 81.1%; in the assay with EKVX NSCLC, 75.1%; in the assay with SN12C renal, 74.5%; with UO-31 renal, 75.6%; in the assay with TK-10 renal it was 89.4%; with ACHN renal, 82.4%. In addition, the growth in the assay on A498 renal was 77.5%; in the assay on CCRF-CEM leukemia, 57.8%; in the assay on MOLT-4 leukemia it was 40.8%; in the assay with RPMI-8226 leukemia, 9.23% (active); in the assay on OVCAR-8 ovarian, 62.3%; with OVCAR-5 ovarian, 128%. The growth was 57.2% in the assay on OVCAR-4 ovarian; 86.6% in the assay on SK-OV-3 ovarian; 74.7% in the assay on IGROV1 ovarian; 73.4% with OVCAR-3 ovarian; 92.9% in the assay with HS 578T breast; 87.9% with NCI/ADR-RES ovarian.
For `C=CCn1c(SCC(=O)Nc2ccc(C(=O)/C=C/c3ccccc3)cc2)nnc1-c1ccc(OC)c(OC)c1`, the growth in the assay on SK-MEL-2 melanoma is 85.2%; in the assay with EKVX NSCLC, 80.7%; with SN12C renal, 74.7%; in the assay on UO-31 renal, 55.7%; with TK-10 renal, 87.6%; with ACHN renal, 86.8%. For the same molecule, the growth was 75% in the assay with A498 renal; 83.7% in the assay on CCRF-CEM leukemia; 58.2% in the assay with MOLT-4 leukemia; 2.52% (active) in the assay on RPMI-8226 leukemia; 78.5% in the assay with OVCAR-8 ovarian; 108% with OVCAR-5 ovarian. In addition, the growth in the assay on OVCAR-4 ovarian was 72.5%; in the assay with SK-OV-3 ovarian it was 93.4%; in the assay on IGROV1 ovarian, 81.6%; in the assay with OVCAR-3 ovarian, 78.1%; with HS 578T breast, 96.4%; in the assay with NCI/ADR-RES ovarian, 80.1%.
For the molecule `CN(C)c1ccc(N2Cc3ccccc3OC3=C2C(=O)c2c(O)ccc(O)c2C3=O)cn1`, the growth with SK-MEL-2 melanoma was -51.5% (active); in the assay with EKVX NSCLC, -15.8% (active); with SN12C renal, -91.7% (active); in the assay with UO-31 renal, -99.1% (active); with TK-10 renal it was -93.9% (active); in the assay with ACHN renal, -100% (active). The growth in the assay with A498 renal is -61.1% (active); with CCRF-CEM leukemia it was -8.39% (active); with MOLT-4 leukemia, -22.4% (active); in the assay with RPMI-8226 leukemia it was -17.2% (active); with OVCAR-8 ovarian, -12.1% (active); with OVCAR-5 ovarian it was -50.6% (active). The growth in the assay with OVCAR-4 ovarian was -98.2% (active); in the assay on SK-OV-3 ovarian, -7.84% (active); in the assay on IGROV1 ovarian, -63.3% (active); in the assay with OVCAR-3 ovarian, -95.8% (active); in the assay with HS 578T breast it was 44.7%; in the assay with NCI/ADR-RES ovarian it was 3.51% (active).
